Activity calls are given as the source filed them.

The subject of experiment [1] is Plasmodium falciparum Sir2 (PF13_0152, Sir2A). The experiment in a line: Plasmodium falciparum Sir2A binding compounds – biochemical, small-molecule microarray, 635 nm fluorescence, primary screen (AID 1098).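 Further: score merges spot fluorescence intensity with its signal-to-noise ratio.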 The note with it: fluorescence 635 nm, higher = more signal.
Experiment [2] is described as follows: probe aDKK1 binding to arrayed compounds – biochemical, biotinylated probe, 635/667 nm fluorescence, primary screen (AID 1099).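 Further: score merges 667nm spot fluorescence with signal to noise across triplicate slides.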 The note with it: small-molecule microarray, higher = more signal.
A short description of experiment [3]: probe aCHRDL2 binding to arrayed compounds – biochemical, biotinylated probe, 635/667 nm fluorescence, primary screen (AID 1100). The note with it: small-molecule microarray, higher = more signal.
A short description of experiment [4]: change in splice reporter luminescence, either direction, cell-based, HEK293, spliceosome inhibition project, primary screen (AID 1101).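 Further: HEK293 cells carrying a splicing-competent luciferase reporter gene; test concentration not given here.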 The note with it: HEK293 splicing luciferase reporter, 24 h, higher = more signal, called active from +8 up or from −8 down. Background: A reporter such as luciferase makes a cellular process visible.
In experiment [5] the target is Fibroblast growth factor 10 (Homo sapiens) (UniProt O15520). The experiment in a line: compounds binding fibroblast growth factor 10 – biochemical, small-molecule microarray, 635 nm fluorescence, primary screen (AID 1102). The note with it: FGF10 binding, fluorescence 635 nm, higher = more signal.
Sequence of Fibroblast growth factor 10 (Homo sapiens) (O15520 whole entry, looked up): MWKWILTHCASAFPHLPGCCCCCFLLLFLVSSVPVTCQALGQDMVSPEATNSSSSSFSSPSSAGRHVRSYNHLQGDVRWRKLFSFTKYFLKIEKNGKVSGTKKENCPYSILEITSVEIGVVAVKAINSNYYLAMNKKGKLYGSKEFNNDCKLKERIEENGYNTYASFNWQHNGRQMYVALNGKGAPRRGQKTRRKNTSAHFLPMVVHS
Experiment [6] has as its system glycogen synthase kinase-3 (GSK3A per assay name; protocol says GSK3B). As to the kind of experiment: compounds binding glycogen synthase kinase-3 – biochemical, small-molecule microarray, 635 nm fluorescence, GSK3A, primary screen (AID 1103). Further: the record names both GSK3A and GSK3B. The note with it: fluorescence 635 nm, higher = more signal.
Experiment [7] has as its target Epidermal growth factor receptor (Homo sapiens) (UniProt P00533). The experiment in a line: compounds binding epidermal growth factor receptor – biochemical, small-molecule microarray, 635 nm fluorescence, primary screen (AID 1104).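 Further: score merges 667 nm emission intensity with spot signal to noise over triplicate slides.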 The note with it: EGFR binding, higher = more signal.
For experiment [8], the target named is Follistatin-related protein 3 (Homo sapiens) (UniProt O95633). The experiment in a line: compounds binding follistatin-related protein 3 – biochemical, small-molecule microarray, 635 nm fluorescence, primary screen (AID 1105).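 Further: score merges emission near 667 nm and signal to noise per printed spot across three slides.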 The note with it: FSTL3 binding, higher = more signal.
Sequence of Follistatin-related protein 3 (Homo sapiens) (O95633 whole entry, looked up): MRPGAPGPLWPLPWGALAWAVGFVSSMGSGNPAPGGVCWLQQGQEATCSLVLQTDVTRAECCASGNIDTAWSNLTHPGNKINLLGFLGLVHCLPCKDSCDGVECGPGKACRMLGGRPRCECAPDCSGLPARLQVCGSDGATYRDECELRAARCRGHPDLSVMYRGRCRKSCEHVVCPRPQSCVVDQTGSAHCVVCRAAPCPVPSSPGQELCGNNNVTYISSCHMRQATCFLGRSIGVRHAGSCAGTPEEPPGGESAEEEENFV
Experiment [9] addresses Dickkopf-related protein 1 (Homo sapiens) (UniProt O94907). As to the kind of experiment: small molecules binding DKK1 protein – biochemical, small-molecule microarray, 635 nm fluorescence scan, primary screen (AID 1106).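 Further: score merges emission near 667 nm with signal to noise over three replicate slides.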 The note with it: higher = more signal.
The test system of experiment [10] is Inhibin beta A chain (activin A). The experiment in a line: small molecules binding activin A – biochemical, small-molecule microarray, 635 nm fluorescence scan, primary screen (AID 1107).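 Further: mouse activin A protein probed at 4.33 µg/mL on printed slides; score merges bound-protein fluorescence near 667 nm with spot signal-to-noise.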 The note with it: INHBA, higher = more signal.
For experiment [11], the system named is Human papillomavirus type 1a protein E7 (residues 44-93). As to the kind of experiment: small molecules binding HPV E7 44-93 – biochemical, small-molecule microarray, residues 44-93, 635 nm fluorescence, primary screen (AID 1108).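 Further: E7 fragment applied at 1 µg/mL in TBST for 1 h at 4 C; score combines spot fluorescence with its signal to noise ratio.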 The note with it: fluorescence 635 nm, higher = more signal.
Experiment [12] is described as follows: hepatitis C replication reporter changes, two-sided – Huh7 cells, luciferase reporter, HCV replication inhibitor project, primary screen (AID 1109).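 Further: huh7 hepatoma cells harbouring a luciferase neomycin HCV replicon reporter; luciferase luminescence as measure of HCV replicon replication; test concentration not given here.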 The note with it: Huh7 HCV replicon luciferase reporter, 48 h; higher = more signal.
The target in experiment [13] is Left-right determination factor 2 (Homo sapiens) (UniProt O00292). The experiment in a line: small molecules binding LEFTY2 protein – biochemical, small-molecule microarray, 635 nm fluorescence scan, primary screen (AID 1110). The note with it: higher = more signal.
Sequence of Left-right determination factor 2 (Homo sapiens) (O00292 whole entry, looked up): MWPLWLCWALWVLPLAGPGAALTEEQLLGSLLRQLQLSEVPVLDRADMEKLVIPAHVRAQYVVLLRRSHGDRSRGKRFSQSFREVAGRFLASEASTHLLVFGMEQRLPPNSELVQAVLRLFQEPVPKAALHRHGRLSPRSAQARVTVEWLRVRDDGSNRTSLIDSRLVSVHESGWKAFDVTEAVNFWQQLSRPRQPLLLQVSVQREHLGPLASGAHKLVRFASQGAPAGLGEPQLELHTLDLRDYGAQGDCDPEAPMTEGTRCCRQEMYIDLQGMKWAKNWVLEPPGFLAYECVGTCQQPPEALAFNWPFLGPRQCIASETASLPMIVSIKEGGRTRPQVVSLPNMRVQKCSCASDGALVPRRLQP
The target of experiment [14] is Calmodulin-1 (Homo sapiens) (UniProt P0DP23). As to the kind of experiment: small molecules binding calmodulin-1 with EGTA – biochemical, small-molecule microarray, Cy5-labelled CALM1, profiling panel (AID 1111).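 Further: labelled calmodulin applied in Tris saline Tween buffer holding calcium plus EGTA and DTT.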 The note with it: Cy5-CALM1 binding fluorescence, higher = more signal.
The target is the same in experiment [15]. The experiment in a line: small molecules binding Ca-loaded calmodulin-1 – biochemical, small-molecule microarray, Cy5-labelled CALM1, plus calcium, artefact control for SMM control-protein annotation, profiling panel (AID 1112).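 Further: score merges spot fluorescence with signal to noise from triplicate slides.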 The note with it: Cy5-CALM1 binding fluorescence, higher = more signal.
Experiment [16] can be described thus: probe aWnt5a binding to arrayed compounds – biochemical, biotinylated probe, 635/667 nm fluorescence, primary screen (AID 1113).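 Further: score merges 667 nm fluorescence intensity with signal-to-noise per printed feature.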 The note with it: small-molecule microarray, higher = more signal.
A short description of experiment [17]: probe aShh binding to arrayed compounds – biochemical, biotinylated probe, 635/667 nm fluorescence, primary screen (AID 1114).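 Further: probe is biotin-labelled aShh protein from a stem cell growth factor screen; measures binding of labelled protein to compounds printed on the slide; score merges feature fluorescence at 667 nm with signal-to-noise.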 The note with it: small-molecule microarray, higher = more signal.
The nature of experiment [18]: probe aNog binding to arrayed compounds – biochemical, biotinylated probe, 635/667 nm fluorescence, primary screen (AID 1115).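 Further: probe is biotinylated aNog protein used at 0.15 µg/mL for 1 h at 4 C; z-score combines 667 nm fluorescence of each spot with its signal to noise.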 The note with it: small-molecule microarray, higher = more signal.
For experiment [19], the target named is Torsin-1A-interacting protein 1 (Homo sapiens) (UniProt Q5JTV8). As to the kind of experiment: compound microarray binding of lysate hLAP1 – cell lysate, small-molecule microarray, COS7 lysate, 635/667 nm fluorescence, primary screen (AID 1116). The note with it: 635 nm fluorescence, higher = more signal.
Sequence of Torsin-1A-interacting protein 1 (Homo sapiens) (Q5JTV8 whole entry, looked up): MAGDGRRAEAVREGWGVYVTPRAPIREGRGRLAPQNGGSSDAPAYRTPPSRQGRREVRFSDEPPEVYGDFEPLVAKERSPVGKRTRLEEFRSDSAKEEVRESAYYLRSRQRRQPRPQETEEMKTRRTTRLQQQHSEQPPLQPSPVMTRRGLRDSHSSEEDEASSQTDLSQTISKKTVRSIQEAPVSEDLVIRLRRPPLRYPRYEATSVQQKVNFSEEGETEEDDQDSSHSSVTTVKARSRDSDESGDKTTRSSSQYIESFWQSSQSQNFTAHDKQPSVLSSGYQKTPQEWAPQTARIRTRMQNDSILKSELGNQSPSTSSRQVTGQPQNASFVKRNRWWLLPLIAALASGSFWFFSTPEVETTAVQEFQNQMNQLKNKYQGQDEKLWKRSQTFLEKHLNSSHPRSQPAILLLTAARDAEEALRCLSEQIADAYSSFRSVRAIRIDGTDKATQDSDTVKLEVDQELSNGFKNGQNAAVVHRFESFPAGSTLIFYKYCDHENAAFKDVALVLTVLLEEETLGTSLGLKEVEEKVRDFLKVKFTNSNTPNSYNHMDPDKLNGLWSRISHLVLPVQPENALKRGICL
The target in experiment [20] is Alpha-bungarotoxin (Bungarus multicinctus) (UniProt P60615). The experiment in a line: compounds binding labelled alpha-BTX control protein – biochemical, small-molecule microarray, Alexa647 label, 635/667 nm fluorescence, artefact control for SMM control protein annotation, profiling panel (AID 1117). The note with it: alpha-BTX-A647 binding fluorescence, higher = more signal.
Sequence of Alpha-bungarotoxin (Bungarus multicinctus) (P60615 whole entry, looked up): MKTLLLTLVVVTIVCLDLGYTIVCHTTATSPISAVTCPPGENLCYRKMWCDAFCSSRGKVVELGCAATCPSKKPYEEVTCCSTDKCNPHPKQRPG

Sequence of Dickkopf-related protein 1 (Homo sapiens) (O94907 whole entry, looked up): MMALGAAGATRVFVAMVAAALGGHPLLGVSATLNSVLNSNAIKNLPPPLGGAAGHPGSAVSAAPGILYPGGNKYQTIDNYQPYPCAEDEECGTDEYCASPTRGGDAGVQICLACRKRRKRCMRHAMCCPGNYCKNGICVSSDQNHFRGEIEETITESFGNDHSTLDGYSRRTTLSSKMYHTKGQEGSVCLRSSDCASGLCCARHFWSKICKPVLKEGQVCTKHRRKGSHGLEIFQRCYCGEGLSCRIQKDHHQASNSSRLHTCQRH
Sequence of Epidermal growth factor receptor (Homo sapiens) (P00533 whole entry, looked up): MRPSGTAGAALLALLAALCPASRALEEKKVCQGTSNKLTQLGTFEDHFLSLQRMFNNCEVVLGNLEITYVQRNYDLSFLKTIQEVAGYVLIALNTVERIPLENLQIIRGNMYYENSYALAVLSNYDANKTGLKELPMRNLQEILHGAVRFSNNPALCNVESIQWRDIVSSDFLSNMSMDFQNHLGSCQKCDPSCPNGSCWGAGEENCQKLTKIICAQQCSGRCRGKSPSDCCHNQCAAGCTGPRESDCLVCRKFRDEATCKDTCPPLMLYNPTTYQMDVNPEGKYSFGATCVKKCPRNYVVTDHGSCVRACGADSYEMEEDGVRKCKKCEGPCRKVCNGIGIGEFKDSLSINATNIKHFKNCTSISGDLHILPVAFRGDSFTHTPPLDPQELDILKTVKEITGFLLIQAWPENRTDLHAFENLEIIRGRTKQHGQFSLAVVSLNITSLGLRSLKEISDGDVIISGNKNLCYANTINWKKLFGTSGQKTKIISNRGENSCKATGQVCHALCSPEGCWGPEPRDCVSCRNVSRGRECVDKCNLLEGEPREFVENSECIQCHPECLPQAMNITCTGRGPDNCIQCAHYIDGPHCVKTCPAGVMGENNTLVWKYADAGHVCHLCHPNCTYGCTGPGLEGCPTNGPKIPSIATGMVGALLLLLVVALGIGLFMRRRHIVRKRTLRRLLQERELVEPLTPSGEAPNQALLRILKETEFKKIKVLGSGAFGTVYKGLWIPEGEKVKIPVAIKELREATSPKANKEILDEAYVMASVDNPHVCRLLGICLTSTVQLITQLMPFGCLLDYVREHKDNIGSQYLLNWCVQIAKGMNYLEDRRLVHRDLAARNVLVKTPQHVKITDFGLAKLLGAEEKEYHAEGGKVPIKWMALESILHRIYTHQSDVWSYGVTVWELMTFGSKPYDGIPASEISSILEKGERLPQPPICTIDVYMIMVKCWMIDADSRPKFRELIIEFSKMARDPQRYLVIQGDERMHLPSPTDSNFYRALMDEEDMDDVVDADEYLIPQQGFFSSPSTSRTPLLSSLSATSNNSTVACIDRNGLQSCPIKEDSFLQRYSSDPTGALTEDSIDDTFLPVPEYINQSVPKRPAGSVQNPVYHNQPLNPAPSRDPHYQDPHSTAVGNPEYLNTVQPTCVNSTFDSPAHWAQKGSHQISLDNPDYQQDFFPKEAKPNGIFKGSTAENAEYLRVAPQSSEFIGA

`C=CCC(OC(C)=O)[C@@H]1[C@@H](N(Cc2ccc(-c3ccccc3)cc2)C(=O)c2ccc(C)cc2)c2cc(OCCCO)ccc2N1C(=O)Cc1ccc2ccccc2c1` (stereo not given in full): the composite z-score in experiment [1] is -0.334; in [2], -0.199; in experiment [3] it was 0.0333; in experiment [5], 0.107; in experiment [6], -0.197; in experiment [7], 0.251. Also, the composite z-score in experiment [8] is -0.274; in experiment [9], 0.258; in experiment [10] it was 0.567; in experiment [11], -0.579; in experiment [13], -0.0611; in experiment [14], -0.117. The composite z-score was 0.53 in [15]; -0.0794 in [16]; -0.349 in experiment [17]; 0.0127 in experiment [18]; 1.68 in experiment [19]; 0.0941 in [20]. Moreover, the values for the z-score in experiment [4] and in [12] were -1.84 (inactive) and -0.588, respectively.
For `C=C[C@@H](OC)[C@H](OC(=O)Nc1ccc(OC)cc1)c1ccc(OC)c(O)c1`, the composite z-score is -1.1 in [1]; -0.259 in experiment [2]; 0.601 in experiment [3]; -0.818 in experiment [5]; -0.465 in [6]; -0.75 in experiment [7]. In addition, the composite z-score in [8] is -1.11; in experiment [9], -0.642; in [10], -0.267; in [11], -0.546; in experiment [13] it was -1.86; in experiment [14] it was -0.56. Further, the composite z-score in experiment [15] is -0.194; in experiment [16] it was -0.154; in experiment [17], -0.367; in experiment [18] it was -0.45; in experiment [19], -0.386; in experiment [20] it was -0.382. Besides, the values for the z-score in experiment [4] and in experiment [12] were -0.657 (inactive) and 0.15, respectively.
Take `C=CCNC(=O)[C@H]1[C@@H]2C(=O)O[C@@H](c3ccccc3)[C@@H](c3ccccc3)N2[C@@H](c2ccc(OCCO)cc2)[C@]12C(=O)N(C(=O)OCCOC)c1ccc(C#Cc3ccc(OC)cc3)cc12`: the composite z-score was 1.28 in [1]; 0.195 in experiment [2]; -0.0801 in experiment [3]; 0.866 in [5]; 1.28 in experiment [6]; 0.639 in [7]. Further, the composite z-score came to 0.749 in experiment [8]; 0.189 in [9]; 0.768 in [10]; 1.4 in experiment [11]; 0.631 in experiment [13]; 0.512 in experiment [14]. For the same compound, the composite z-score in experiment [15] was 0.14; in experiment [16], -0.0445; in experiment [17], 0.0976; in [18] it was 0.447; in [19], -0.0927; in experiment [20] it was 1.49. The z-score in experiment [4] is -0.957 (inactive); in [12], -2.54.
Turning to `CC1CC/C=C\[C@H]2OC34C=CCN(CCN5CCOCC5)C(=O)[C@H]3N(C(C)CO)C(=O)[C@@H]4C2C(=O)O1` (stereo not given in full), the composite z-score in experiment [1] was 0.489; in experiment [2], -0.356; in experiment [3], -0.415; in experiment [5], -0.42; in experiment [6], -0.42; in experiment [7], -0.599. For the same compound, the composite z-score was -0.214 in [8]; -0.0076 in experiment [9]; 1.14 in experiment [10]; 0.523 in [11]; -0.536 in experiment [13]; -0.666 in experiment [14]. Besides, the composite z-score in experiment [15] was -1.4; in experiment [16] it was -0.199; in experiment [17], 0.147; in experiment [18], -0.373; in [19] it was -0.719; in experiment [20], -0.807. Moreover, the z-score is 1.02 (inactive) in [4] and -0.91 in experiment [12].
On to `CC(C)[Si]1(C(C)C)OCc2cc(-c3ccc(-c4ccc(Cl)c(Cl)c4)o3)nc(CCc3ccccc3)c21`, for which the composite z-score in [1] was 0.508; in [2] it was -0.0914; in experiment [3] it was -0.17; in experiment [5], 0.187; in experiment [6], -0.181; in experiment [7], -0.833. The composite z-score in experiment [8] was 0.169; in experiment [9], 0.32; in experiment [10], 0.536; in experiment [11] it was -0.655; in experiment [13], 0.198; in experiment [14], -0.307. For the same compound, the composite z-score in experiment [15] is 0.688; in [16] it was -0.054; in experiment [17], -0.601; in [18], 0.428; in experiment [19], -0.395; in experiment [20], -0.327. For the same compound, the z-score was -2.1 (inactive) in [4] and -0.826 in [12].
As for `COc1ccc([Si](C)(C)[C@@H]2[C@@H](CC(=O)N3Cc4ccccc4C[C@H]3CO)O[C@]3(C(=O)N(c4ccccc4)c4ccccc43)[C@H]2C)cc1`, the composite z-score turned out to be 2.04 in experiment [1]; 0.713 in experiment [2]; 0.449 in [3]; 1.09 in experiment [5]; 1.26 in experiment [6]; 0.799 in experiment [7]. Also, the composite z-score in experiment [8] stood at 1.37; in experiment [9], 1.1; in experiment [10] it was 0.816; in experiment [11], 1.38; in experiment [13] it was 0.671; in experiment [14] it was 1.75. Further, the composite z-score in experiment [15] was 1.36; in experiment [16] it was 0.418; in experiment [17], 0.293; in experiment [18], 1.14; in [19] it was 0.553; in experiment [20] it was 1.26. Besides, the z-score in [4] was -0.0709 (inactive); in [12], -4.41.
`Cc1ccc(S[C@]2(C(=O)NCC(C)C)CC(=O)N(C3Cc4ccccc4C3)[C@@H]2c2ccc(CO)cc2I)cc1`: the composite z-score in experiment [1] was 1.35; in experiment [2], -0.126; in [3] it was -0.0156; in experiment [5] it was -0.767; in [6], -0.61; in experiment [7], -0.821. In addition, the composite z-score in experiment [8] is 0.594; in [9], -1.02; in experiment [10], 0.847; in [11], -0.117; in [13], -1.2; in experiment [14] it was -0.257. In addition, the composite z-score was 0.27 in [15]; -0.125 in experiment [16]; -0.368 in [17]; 0.0862 in experiment [18]; 0.273 in experiment [19]; -0.324 in [20]. Moreover, the z-score in [4] was -0.968 (inactive); in experiment [12], -1.33.
Turning to `CCOC(=O)C[C@H]1[C@H](OC(=O)c2ccc(-c3ccccc3)cc2)[C@@H](NC(=O)Cc2ccc(OC)cc2)c2cc(OCCCO)ccc2N1C(=O)Cc1ccc(OC)cc1`, the composite z-score in [1] was 0.064; in experiment [2], 0.288; in experiment [3], 0.723; in [5], 0.244; in [6], -0.602; in [7], 0.0599. In addition, the composite z-score is -0.0955 in [8]; -0.276 in experiment [9]; 0.38 in experiment [10]; 0.102 in experiment [11]; -0.0069 in experiment [13]; 0.655 in [14]. The composite z-score was 0.767 in experiment [15]; -0.0114 in experiment [16]; 0.0952 in [17]; 0.0759 in experiment [18]; 0.456 in [19]; 0.913 in experiment [20]. Moreover, the z-score in experiment [4] is -0.0344 (inactive); in [12] it was -0.261.

The values are drawn from PubChem BioAssay.
